The text below walks through data of ChEMBL document CHEMBL1961873, “Compounds: GSK PKIS; Assays: Nanosyn kinase panel” (2012).

In test [1] the target is 5'-AMP-activated protein kinase catalytic subunit alpha-2 (Homo sapiens) (UniProt P54646). The conditions noted are these: at 1 µM.
Test [2] addresses T1, NUAK family SNF1-like kinase 1 (Homo sapiens) (UniProt O60285).
T1 sequence (whole entry): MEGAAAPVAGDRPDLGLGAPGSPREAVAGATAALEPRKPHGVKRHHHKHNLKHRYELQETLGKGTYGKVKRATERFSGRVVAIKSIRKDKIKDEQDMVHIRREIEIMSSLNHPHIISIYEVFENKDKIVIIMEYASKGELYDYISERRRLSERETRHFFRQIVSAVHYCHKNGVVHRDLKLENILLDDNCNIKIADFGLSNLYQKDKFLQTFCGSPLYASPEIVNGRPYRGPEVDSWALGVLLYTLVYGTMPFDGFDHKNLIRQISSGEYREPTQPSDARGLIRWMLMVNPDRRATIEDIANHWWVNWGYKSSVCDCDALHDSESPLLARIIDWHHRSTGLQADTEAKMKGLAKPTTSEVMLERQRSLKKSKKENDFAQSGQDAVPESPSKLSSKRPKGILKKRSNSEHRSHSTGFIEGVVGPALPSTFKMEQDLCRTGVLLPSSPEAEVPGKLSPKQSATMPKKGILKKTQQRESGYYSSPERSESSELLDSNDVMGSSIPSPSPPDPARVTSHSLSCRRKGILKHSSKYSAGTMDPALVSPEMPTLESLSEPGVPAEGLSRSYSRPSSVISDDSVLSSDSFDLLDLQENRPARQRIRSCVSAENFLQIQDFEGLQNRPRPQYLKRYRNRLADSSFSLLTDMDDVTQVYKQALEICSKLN
The conditions noted are these: at 0.1 µM.

Test [3] addresses T1, NUAK family SNF1-like kinase 1 (Homo sapiens). The conditions noted are these: at 1 µM.
Test [4] addresses T2, Serine/threonine-protein kinase BRSK1 (Homo sapiens) (UniProt Q8TDC3).
T2 sequence (whole entry): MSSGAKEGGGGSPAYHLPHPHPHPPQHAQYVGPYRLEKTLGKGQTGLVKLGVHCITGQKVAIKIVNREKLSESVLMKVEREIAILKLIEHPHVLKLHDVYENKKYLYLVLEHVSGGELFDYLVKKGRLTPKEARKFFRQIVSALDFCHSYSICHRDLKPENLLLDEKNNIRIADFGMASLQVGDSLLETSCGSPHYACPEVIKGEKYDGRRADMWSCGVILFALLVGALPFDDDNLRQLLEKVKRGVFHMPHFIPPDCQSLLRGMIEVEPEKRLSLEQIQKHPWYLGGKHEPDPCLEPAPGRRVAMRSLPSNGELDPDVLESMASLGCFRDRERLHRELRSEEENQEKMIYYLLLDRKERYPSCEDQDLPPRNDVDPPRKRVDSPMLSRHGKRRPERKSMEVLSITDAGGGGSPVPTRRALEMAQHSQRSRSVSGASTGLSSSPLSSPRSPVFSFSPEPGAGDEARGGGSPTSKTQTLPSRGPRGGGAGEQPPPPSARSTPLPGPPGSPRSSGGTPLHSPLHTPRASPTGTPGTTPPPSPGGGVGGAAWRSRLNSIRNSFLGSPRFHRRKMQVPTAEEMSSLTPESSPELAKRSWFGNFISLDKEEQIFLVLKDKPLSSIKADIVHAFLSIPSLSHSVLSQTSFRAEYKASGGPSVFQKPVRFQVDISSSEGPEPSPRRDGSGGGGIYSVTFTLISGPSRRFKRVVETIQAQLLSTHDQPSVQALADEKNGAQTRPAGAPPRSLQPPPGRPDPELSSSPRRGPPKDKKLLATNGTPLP
The conditions noted are these: at 0.1 µM.

Test [5] has as its target T2, Serine/threonine-protein kinase BRSK1 (Homo sapiens). The conditions noted are these: at 1 µM.
The target of test [6] is T3, Serine/threonine-protein kinase BRSK2 (Homo sapiens) (UniProt Q8IWQ3).
T3 sequence (whole entry): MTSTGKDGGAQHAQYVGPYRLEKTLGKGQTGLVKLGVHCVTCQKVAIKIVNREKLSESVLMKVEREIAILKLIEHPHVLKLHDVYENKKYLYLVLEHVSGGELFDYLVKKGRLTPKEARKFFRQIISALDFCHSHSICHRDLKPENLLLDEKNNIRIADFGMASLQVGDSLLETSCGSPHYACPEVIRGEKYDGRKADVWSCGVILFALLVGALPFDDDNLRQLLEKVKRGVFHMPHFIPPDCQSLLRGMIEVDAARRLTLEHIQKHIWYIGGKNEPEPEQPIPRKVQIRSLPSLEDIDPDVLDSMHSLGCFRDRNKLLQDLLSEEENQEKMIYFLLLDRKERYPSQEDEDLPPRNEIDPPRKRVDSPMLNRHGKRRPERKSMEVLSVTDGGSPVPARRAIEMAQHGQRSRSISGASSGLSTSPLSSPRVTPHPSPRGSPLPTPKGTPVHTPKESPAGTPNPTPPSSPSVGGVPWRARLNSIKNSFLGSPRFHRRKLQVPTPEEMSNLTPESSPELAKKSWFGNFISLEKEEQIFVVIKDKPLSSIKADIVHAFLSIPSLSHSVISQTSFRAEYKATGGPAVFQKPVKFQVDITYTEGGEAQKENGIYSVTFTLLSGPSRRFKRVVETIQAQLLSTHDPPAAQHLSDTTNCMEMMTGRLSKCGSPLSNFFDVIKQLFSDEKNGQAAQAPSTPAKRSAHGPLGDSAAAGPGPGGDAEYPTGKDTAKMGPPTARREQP
The conditions noted are these: at 0.1 µM.

Test [7] concerns the target T3, Serine/threonine-protein kinase BRSK2 (Homo sapiens). The conditions noted are these: at 1 µM.
Test [8] addresses Calcium/calmodulin-dependent protein kinase type 1D (Homo sapiens) (UniProt Q8IU85). The conditions noted are these: at 0.1 µM.
For test [9] the target is unchanged. The conditions noted are these: at 1 µM.
Test [10] deals with Calcium/calmodulin-dependent protein kinase type II subunit alpha (Homo sapiens) (UniProt Q9UQM7). The conditions noted are these: at 0.1 µM.
The target is the same in test [11]. The conditions noted are these: at 1 µM.
In test [12] the target is Calcium/calmodulin-dependent protein kinase type II subunit delta (Homo sapiens) (UniProt Q13557). The conditions noted are these: at 0.1 µM.
Test [13] has the same target. The conditions noted are these: at 1 µM.
Test [14] deals with T4, Calcium/calmodulin-dependent protein kinase type IV (Homo sapiens) (UniProt Q16566).
T4 sequence (whole entry): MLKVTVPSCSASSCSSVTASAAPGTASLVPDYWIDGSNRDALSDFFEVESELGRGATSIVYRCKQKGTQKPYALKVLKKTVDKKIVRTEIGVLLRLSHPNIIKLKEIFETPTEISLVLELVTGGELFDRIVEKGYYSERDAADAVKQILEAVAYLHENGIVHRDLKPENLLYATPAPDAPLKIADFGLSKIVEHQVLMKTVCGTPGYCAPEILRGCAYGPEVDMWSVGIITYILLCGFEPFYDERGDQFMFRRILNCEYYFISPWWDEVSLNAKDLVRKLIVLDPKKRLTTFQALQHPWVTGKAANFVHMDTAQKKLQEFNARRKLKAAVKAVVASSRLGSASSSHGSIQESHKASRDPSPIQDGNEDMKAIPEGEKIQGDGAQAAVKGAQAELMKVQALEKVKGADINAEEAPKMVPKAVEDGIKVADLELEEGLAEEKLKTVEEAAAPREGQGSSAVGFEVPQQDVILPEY
The conditions noted are these: at 0.1 µM.

In test [15] the target is T4, Calcium/calmodulin-dependent protein kinase type IV (Homo sapiens). The conditions noted are these: at 1 µM.
Test [16] has as its target T5, Serine/threonine-protein kinase Chk1 (Homo sapiens) (UniProt O14757).
T5 sequence (whole entry): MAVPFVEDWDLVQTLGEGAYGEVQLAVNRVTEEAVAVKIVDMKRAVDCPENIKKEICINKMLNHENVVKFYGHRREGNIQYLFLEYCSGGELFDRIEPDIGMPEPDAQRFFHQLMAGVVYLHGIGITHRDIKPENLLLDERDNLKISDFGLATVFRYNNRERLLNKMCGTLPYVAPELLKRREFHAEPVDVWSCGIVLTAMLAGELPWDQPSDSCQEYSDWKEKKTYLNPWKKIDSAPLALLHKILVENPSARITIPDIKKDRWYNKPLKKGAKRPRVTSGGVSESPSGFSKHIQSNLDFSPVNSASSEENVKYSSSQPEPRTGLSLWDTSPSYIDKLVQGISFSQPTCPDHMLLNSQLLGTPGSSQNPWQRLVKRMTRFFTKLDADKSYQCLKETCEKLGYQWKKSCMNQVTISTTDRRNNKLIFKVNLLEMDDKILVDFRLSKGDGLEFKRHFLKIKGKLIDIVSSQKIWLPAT
The conditions noted are these: at 0.1 µM.

Test [17] addresses T5, Serine/threonine-protein kinase Chk1 (Homo sapiens). The conditions noted are these: at 1 µM.
Test [18] addresses Serine/threonine-protein kinase Chk2 (Homo sapiens) (UniProt O96017). The conditions noted are these: at 0.1 µM.
Test [19] shares this target. The conditions noted are these: at 1 µM.
The target in test [20] is Death-associated protein kinase 1 (Homo sapiens) (UniProt P53355). The conditions noted are these: at 0.1 µM.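 Note: reported figure is the mean inhibition of DAPK1.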
Sequence of Death-associated protein kinase 1 (Homo sapiens) (P53355 whole entry, looked up): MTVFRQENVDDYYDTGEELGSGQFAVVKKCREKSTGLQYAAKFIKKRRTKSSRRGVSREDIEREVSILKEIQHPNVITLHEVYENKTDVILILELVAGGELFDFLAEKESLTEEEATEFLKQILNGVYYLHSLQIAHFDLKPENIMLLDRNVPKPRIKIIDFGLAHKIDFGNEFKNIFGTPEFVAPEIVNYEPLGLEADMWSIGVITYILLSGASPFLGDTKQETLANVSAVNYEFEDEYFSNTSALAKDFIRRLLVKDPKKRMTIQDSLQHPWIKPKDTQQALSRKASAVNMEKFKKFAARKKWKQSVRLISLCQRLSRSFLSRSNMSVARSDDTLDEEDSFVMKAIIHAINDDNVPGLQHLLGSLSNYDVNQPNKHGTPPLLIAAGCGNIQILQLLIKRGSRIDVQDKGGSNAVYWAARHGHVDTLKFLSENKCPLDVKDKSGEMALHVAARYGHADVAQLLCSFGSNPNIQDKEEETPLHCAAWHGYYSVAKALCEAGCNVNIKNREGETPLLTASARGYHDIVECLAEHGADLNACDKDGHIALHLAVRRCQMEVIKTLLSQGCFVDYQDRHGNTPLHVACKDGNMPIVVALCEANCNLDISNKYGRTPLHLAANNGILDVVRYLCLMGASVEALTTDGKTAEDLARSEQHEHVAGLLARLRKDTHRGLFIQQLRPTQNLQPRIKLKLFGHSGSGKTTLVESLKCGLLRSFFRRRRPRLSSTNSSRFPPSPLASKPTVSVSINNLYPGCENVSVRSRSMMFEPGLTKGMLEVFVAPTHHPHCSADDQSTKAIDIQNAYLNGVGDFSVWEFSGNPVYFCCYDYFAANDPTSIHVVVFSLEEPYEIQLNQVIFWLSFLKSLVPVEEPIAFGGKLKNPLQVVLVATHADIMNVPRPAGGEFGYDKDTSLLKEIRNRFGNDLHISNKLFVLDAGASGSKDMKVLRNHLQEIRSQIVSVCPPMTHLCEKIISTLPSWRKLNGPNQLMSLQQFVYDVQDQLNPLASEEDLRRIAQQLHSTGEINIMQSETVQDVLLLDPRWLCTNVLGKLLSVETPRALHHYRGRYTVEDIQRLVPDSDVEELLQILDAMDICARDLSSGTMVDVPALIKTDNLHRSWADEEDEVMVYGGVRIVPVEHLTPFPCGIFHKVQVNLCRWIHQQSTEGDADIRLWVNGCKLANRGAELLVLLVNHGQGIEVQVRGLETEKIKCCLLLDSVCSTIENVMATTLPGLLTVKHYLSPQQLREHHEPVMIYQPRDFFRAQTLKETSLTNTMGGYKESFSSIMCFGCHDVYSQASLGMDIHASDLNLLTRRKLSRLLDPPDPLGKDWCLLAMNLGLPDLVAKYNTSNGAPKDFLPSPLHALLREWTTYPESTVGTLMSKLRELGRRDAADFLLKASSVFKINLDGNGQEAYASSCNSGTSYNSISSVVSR

Sequence of Calcium/calmodulin-dependent protein kinase type II subunit alpha (Homo sapiens) (Q9UQM7 whole entry): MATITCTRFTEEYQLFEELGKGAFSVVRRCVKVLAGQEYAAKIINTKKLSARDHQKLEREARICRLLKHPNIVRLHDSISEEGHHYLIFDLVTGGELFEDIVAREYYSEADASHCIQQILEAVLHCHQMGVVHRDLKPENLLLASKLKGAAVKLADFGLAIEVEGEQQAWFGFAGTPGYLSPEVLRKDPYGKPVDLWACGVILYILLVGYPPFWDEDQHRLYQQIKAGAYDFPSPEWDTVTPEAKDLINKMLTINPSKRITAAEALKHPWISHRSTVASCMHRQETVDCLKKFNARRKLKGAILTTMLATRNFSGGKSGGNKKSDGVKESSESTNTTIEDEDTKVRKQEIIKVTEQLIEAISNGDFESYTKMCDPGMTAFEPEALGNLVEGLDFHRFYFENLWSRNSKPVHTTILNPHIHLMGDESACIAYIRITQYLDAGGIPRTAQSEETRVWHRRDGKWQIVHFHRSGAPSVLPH
Sequence of Calcium/calmodulin-dependent protein kinase type 1D (Homo sapiens) (Q8IU85 whole entry, looked up): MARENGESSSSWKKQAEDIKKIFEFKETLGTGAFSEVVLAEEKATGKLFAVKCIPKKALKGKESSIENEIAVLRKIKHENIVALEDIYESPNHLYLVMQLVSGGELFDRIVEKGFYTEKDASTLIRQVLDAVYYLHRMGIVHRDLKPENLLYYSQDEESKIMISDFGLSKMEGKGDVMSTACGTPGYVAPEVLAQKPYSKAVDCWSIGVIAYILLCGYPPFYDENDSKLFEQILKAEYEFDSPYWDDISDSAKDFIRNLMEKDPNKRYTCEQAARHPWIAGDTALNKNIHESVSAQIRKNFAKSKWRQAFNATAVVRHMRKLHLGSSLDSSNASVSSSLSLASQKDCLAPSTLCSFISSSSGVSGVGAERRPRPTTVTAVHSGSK
Sequence of Serine/threonine-protein kinase Chk2 (Homo sapiens) (O96017 whole entry): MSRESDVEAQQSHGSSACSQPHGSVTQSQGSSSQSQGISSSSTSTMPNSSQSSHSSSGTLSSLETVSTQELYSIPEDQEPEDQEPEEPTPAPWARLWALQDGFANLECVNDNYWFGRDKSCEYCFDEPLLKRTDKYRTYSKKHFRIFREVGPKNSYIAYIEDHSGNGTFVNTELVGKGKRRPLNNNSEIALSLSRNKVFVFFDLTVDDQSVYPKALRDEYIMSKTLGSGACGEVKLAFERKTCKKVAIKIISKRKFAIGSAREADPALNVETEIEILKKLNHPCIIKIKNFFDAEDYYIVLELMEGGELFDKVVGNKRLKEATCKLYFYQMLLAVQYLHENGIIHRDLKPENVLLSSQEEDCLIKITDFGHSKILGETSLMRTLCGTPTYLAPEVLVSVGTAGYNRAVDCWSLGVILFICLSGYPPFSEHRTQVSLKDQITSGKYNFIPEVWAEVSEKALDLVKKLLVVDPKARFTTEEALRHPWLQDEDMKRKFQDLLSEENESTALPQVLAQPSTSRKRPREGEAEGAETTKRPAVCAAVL
Sequence of 5'-AMP-activated protein kinase catalytic subunit alpha-2 (Homo sapiens) (P54646 whole entry, looked up): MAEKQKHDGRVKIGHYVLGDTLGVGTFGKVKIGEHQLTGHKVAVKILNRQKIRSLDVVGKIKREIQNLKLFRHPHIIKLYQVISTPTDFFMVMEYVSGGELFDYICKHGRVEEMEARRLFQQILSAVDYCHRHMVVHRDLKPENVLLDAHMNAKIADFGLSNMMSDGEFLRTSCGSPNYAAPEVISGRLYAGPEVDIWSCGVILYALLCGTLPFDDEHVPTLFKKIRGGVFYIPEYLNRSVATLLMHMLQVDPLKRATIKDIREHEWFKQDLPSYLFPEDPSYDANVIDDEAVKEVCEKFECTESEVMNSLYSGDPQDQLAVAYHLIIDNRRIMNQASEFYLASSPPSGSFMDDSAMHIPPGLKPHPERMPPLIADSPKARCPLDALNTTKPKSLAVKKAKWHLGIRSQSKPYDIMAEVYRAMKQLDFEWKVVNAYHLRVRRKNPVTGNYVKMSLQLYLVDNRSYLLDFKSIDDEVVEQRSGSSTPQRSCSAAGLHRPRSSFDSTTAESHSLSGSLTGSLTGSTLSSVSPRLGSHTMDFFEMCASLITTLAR
Sequence of Calcium/calmodulin-dependent protein kinase type II subunit delta (Homo sapiens) (Q13557 whole entry): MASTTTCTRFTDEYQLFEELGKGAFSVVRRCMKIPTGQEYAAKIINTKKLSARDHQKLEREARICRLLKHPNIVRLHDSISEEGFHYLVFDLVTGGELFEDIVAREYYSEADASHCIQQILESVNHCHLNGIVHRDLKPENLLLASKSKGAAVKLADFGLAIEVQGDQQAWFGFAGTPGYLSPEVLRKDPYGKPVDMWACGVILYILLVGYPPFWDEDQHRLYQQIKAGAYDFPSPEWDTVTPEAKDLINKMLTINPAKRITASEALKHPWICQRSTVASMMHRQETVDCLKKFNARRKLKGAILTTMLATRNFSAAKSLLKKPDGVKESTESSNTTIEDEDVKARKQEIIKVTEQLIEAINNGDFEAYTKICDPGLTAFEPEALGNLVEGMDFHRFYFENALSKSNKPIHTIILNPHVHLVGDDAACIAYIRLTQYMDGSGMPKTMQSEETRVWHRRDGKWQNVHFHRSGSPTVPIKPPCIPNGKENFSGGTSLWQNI

Usually inhibition stands for the relative decrease from the control value, in per cent. As for `COc1ccc(-c2oc3ncnc(N)c3c2-c2ccc(NC(=O)Nc3cc(C(F)(F)F)ccc3F)cc2)cc1`, the inhibition in test [1] turned out to be 7.89%; in [2], 4.62%; in test [3], 9.26%; in test [4] it was 5.38%; in [5] it was 11.7%; in [6], 8.06%. Besides, the inhibition in test [7] came to 13.9%; in test [8] it was 1.06%; in test [9], 11.9%; in [10], 4.73%; in test [11] it was 16.9%; in test [12] it was 6.01%. Moreover, the inhibition in test [13] was 21.5%; in test [14] it was 0.6%; in [15], 13.4%; in test [16], 8.35%; in [17], 6.88%; in test [18], 2.06%. Moreover, the inhibition in [19] was 3.88%; in test [20], 5.33%.

As for `CN(C)CCOc1ccc(-c2nc(-c3ccncc3)c(-c3ccc4c(c3)CC/C4=N\O)[nH]2)cc1`, the inhibition in test [1] is 2.75%; in [2], 1.23%; in test [3], 8.79%; in [4], -0.13%; in [5], 1.11%; in test [6], 0.6%. Also, the inhibition in test [7] stood at 3.51%; in test [8], 0.25%; in test [9], 1.72%; in test [10], 2.79%; in [11] it was 2.29%; in [12] it was 1.28%. The inhibition in [13] is 1.23%; in [14], 0.04%; in test [15] it was -0.88%; in test [16], 2.48%; in [17], 5.39%; in test [18], 1.94%. Besides, the inhibition in [19] stood at 4.06%; in [20], 3.99%.

As to `Cc1ccc2c(-c3ccnc(Nc4ccccc4)n3)c(-c3ccc(F)cc3)nn2n1`, the inhibition amounted to 3.36% in test [1]; 1.74% in test [2]; 6.31% in [3]; 1.47% in test [4]; 1.77% in test [5]; 1.27% in test [6]. Also, the inhibition in test [7] stood at 0.62%; in [8], 0.93%; in test [9], 1.34%; in test [10], 4.27%; in [11], 4.16%; in test [12] it was 3.9%. Moreover, the inhibition in test [13] was 4.15%; in [14], -0.02%; in test [15], 1.87%; in [16], 2.71%; in [17] it was 4.19%; in [18] it was 2.15%. The inhibition in test [19] came to 2.4%; in test [20], 3.42%.
